# Experimental data as given in publication PMC10668032, “Altered binding affinity of SIX1-Q177R correlates with enhanced WNT5A and WNT pathway effector expression in Wilms tumor”.
# Over roughly 33,000 sequences, “e-score” has its median near -0.053; the highest 2% begin near 0.38. This is one part of a sample in which the highest values are shown more often than they occur.
# Target: T1, SIX1 homeodomain (reference allele) (human, UniProt Q15475 108-198)
# T1 sequence: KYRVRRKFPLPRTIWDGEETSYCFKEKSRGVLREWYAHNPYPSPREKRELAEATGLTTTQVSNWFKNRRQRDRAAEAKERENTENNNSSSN
# Test: universal protein binding microarray; Universal all-10-mer PBM (8x60K, AMADID 030236), 300 nM GST-tagged protein, Alexa Fluor 488 anti-GST; buffer, salt, pH and temperature not stated (as in Berger); high values mean tight binding
# Conditions: protein: ivt; tags: N-terminal GST; dsDNA, one strand shown
# In short: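 Homeodomains fused to GST were made by in vitro transcription/translation and measured by anti-GST western blot with a recombinant GST standard curve. At 300 nM final concentration, they were applied in duplicate to universal 'all 10-mer' protein binding microarrays (8×60K format).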
row,Sequence,binding signal [E-score]
1,ATACAGGA,0.228 ± 0.0565
2,CTCATACC,0.171 ± 0.00583
3,AGGTGTCG,0.399 ± 0.0161
4,AAATGAGA,0.16 ± 0.0635
5,ATCAGGAT,0.394 ± 0.00836
6,CACTATCA,0.276 ± 0.0303
7,GATCCCCC,0.47 ± 0.0193
8,ACAGATCG,0.2347 ± 0.00197
9,AAACCCGA,0.165 ± 0.0599
10,TCACCCGA,0.157 ± 0.0682
11,GATAGGCC,0.209 ± 0.0213
12,ACCCTTCT,0.224 ± 0.046
13,ACACCATA,0.302 ± 0.022
14,CCAGGAGA,0.158 ± 0.0169
15,ATACGTCG,0.284 ± 0.0738
16,ATGCGATC,0.309 ± 0.0257
17,GGATCCGA,0.376 ± 0.0683
18,ATATTACC,0.259 ± 0.0572
19,AGGGATCG,0.386 ± 0.0182
20,AGATAATA,0.245 ± 0.114
21,GCCGATCC,0.352 ± 0.0357
22,AGATGATA,0.432 ± 0.0425
23,GGTTTCGA,0.172 ± 0.0592
24,CGGATCCA,0.406 ± 0.0429
25,AACCTATC,0.246 ± 0.0031

row,Sequence,binding signal [E-score]
1,GCAGATAC,0.3749 ± 0.000573
2,AGAATACT,0.208 ± 0.057
3,AATATCAA,0.225 ± 0.165
4,AGGGTGTC,0.4355 ± 0.00243
5,ATCAGTAC,0.2244 ± 0.00203
6,ATCCCGGC,0.173 ± 0.0398
7,GCGACACC,0.412 ± 0.0314
8,ACTATCTC,0.209 ± 0.0851
9,AGATATAC,0.38 ± 0.0393
10,GTCTGATA,0.294 ± 0.0149
11,AACCGATC,0.335 ± 0.00772
12,ATCGAGCG,0.156 ± 0.0113
13,CTGTATTA,0.18 ± 0.00737
14,ACACCCGG,0.344 ± 0.043
15,ACCATATA,0.274 ± 0.008
16,ATACCAAA,0.317 ± 0.0247
17,TAACCCGA,0.213 ± 0.0195
18,CAATACCA,0.375 ± 0.0246
19,AGGGTATC,0.4907 ± 0.00122
20,CCGATCGC,0.212 ± 0.0392
21,CGATCATA,0.276 ± 0.0116
22,ATCATCCA,0.275 ± 0.0117
23,ATACGGGG,0.335 ± 0.018
24,ATAGCGGC,0.194 ± 0.00861
25,GCGATCTA,0.218 ± 0.0326

row,Sequence,binding signal [E-score]
1,ATCGTACC,0.217 ± 0.0516
2,CGAGATAC,0.381 ± 0.00544
3,CGTATAGC,0.185 ± 0.0242
4,GATCCAGC,0.265 ± 0.0768
5,AGCGCGAT,0.166 ± 0.026
6,ATTATGCG,0.242 ± 0.0214
7,CTGATCTA,0.2567 ± 0.000955
8,CTGAGACC,0.261 ± 0.00696
9,GTATACCA,0.364 ± 0.00595
10,AATATGCC,0.16 ± 0.0322
11,ACACCTCA,0.24 ± 0.0368
12,CCATCCCC,0.203 ± 0.0814
13,GGTGTCAA,0.45408 ± 0.000177
14,ACCCGGGT,0.377 ± 0.0364
15,AGACACCG,0.323 ± 0.0488
16,GGATACCC,0.484 ± 0.00911
17,ATCCTCAC,0.234 ± 0.0503
18,GATCGGAA,0.167 ± 0.0621
19,CACCCGGA,0.276 ± 0.0383
20,AATATGCG,0.171 ± 0.0476
21,AATACTCG,0.165 ± 0.0216
22,GTATCTTA,0.312 ± 0.0466
23,AACACCGC,0.293 ± 0.041
24,GCTGACAC,0.246 ± 0.0761
25,CCGATACG,0.425 ± 0.0199

row,Sequence,binding signal [E-score]
1,CTGGATTA,0.177 ± 0.0302
2,AACAATAT,0.253 ± 0.0623
3,ATATAACC,0.177 ± 0.0584
4,ATCCATGC,0.253 ± 0.0158
5,CATCCTCC,0.153 ± 0.0426
6,CCATATCC,0.424
7,ATCGTGCA,0.16 ± 0.0147
8,AGCCGGCT,0.1726 ± 0.000438
9,CACTATCG,0.211 ± 0.013
10,AGGATCCC,0.379 ± 0.00668
11,ATACGGTG,0.328 ± 0.012
12,GTATATAC,0.316 ± 0.0323
13,CAGCGATA,0.359 ± 0.0421
14,AGCATATA,0.239 ± 0.0331
15,CGCATATC,0.414 ± 0.0167
16,ATCCCTCA,0.312 ± 0.0176
17,ATGATCCG,0.452 ± 0.00636
18,CGAGATCA,0.287 ± 0.035
19,GACGTATA,0.213 ± 0.108
20,GGTTAGAA,0.153 ± 0.0251
21,GGATCTAA,0.285 ± 0.00708
22,CATATCCG,0.426 ± 0.0135
23,ATACGGAG,0.193 ± 0.0505
24,ACCGTCTC,0.251 ± 0.0203
25,ATCGATCC,0.389 ± 0.0532

row,Sequence,binding signal [E-score]
1,AAGATCAC,0.239 ± 0.0239
2,AGTAGTAT,0.349 ± 0.0523
3,CATGATAC,0.4813 ± 0.00335
4,CATACACC,0.256 ± 0.0714
5,TATCGTGA,0.279 ± 0.00354
6,CGATCCCG,0.332 ± 0.04
7,AAGTGGAT,0.182 ± 0.0178
8,AGGATCCG,0.308 ± 0.0272
9,CTGATCGC,0.191 ± 0.0397
10,AGTATTAG,0.301 ± 0.0212
11,ATGATAGC,0.379 ± 0.0583
12,AGATAGTA,0.24 ± 0.0305
13,CATACGGA,0.178 ± 0.0693
14,ATACCGGC,0.319 ± 0.00766
15,CTGAAACC,0.155 ± 0.0131
16,ATATAGTA,0.304 ± 0.0257
17,ATATGCCG,0.211 ± 0.0327
18,GGTGATAC,0.4856 ± 0.00178
19,ATAGTGAT,0.32 ± 0.0209
20,CCTATACC,0.311 ± 0.00556
21,GCCATATA,0.215 ± 0.0356
22,GCTTGATA,0.351 ± 0.0581
23,GCCGATCA,0.229 ± 0.0129
24,GACACGGA,0.196 ± 0.00735
25,TAATACTA,0.276 ± 0.0717

row,Sequence,binding signal [E-score]
1,CCATACCC,0.274 ± 0.0803
2,CGGATGAG,0.183 ± 0.049
3,ATCATAAC,0.2814 ± 0.00204
4,ATGGATCG,0.345 ± 0.0571
5,ATTATCGG,0.24 ± 0.012
6,ATAAATAC,0.163 ± 0.0133
7,TAATATGA,0.196 ± 0.0472
8,CCATCTAC,0.161 ± 0.00787
9,TCATCGGA,0.176 ± 0.0293
10,GGATACAC,0.405 ± 0.0186
11,GGGTGTGA,0.158 ± 0.0496
12,CAATCCCG,0.155 ± 0.0636
13,GCTGGATA,0.324 ± 0.0373
14,ATCGTATA,0.324 ± 0.00599
15,CTGTATAC,0.338 ± 0.0175
16,ATCGCCGA,0.19 ± 0.0306
17,CGTATTAC,0.26 ± 0.0203
18,GAGGATCA,0.369 ± 0.0176
19,ACGATACC,0.4766 ± 0.000912
20,GATACGGA,0.455 ± 0.00852
21,ATACACAC,0.249 ± 0.0542
22,TACGCATA,0.197 ± 0.0197
23,CGTGGATA,0.362 ± 0.0371
24,CTATCAGA,0.271 ± 0.0216
25,ATATCAAC,0.418 ± 0.0449

row,Sequence,binding signal [E-score]
1,GGCAGATA,0.216 ± 0.0469
2,GACACCAA,0.364 ± 0.0101
3,ATGTATAC,0.325 ± 0.0321
4,CGATGATC,0.379 ± 0.019
5,ATCAGGGG,0.307 ± 0.019
6,CCACACCG,0.151 ± 0.104
7,AGGCCGAT,0.153 ± 0.00796
8,ATACAAGA,0.239 ± 0.0188
9,CAGGTATA,0.276 ± 0.0442
10,ATCCCATA,0.351 ± 0.0216
11,GACCATGA,0.216 ± 0.0376
12,AATACGCC,0.188 ± 0.0403
13,GATACACA,0.3539 ± 0.00325
14,ATTGTATA,0.308 ± 0.00631
15,AGGCGTAT,0.318 ± 0.00622
16,CTCGTGTA,0.158 ± 0.00844
17,CGGTACTC,0.176 ± 0.0493
18,ATTGGATC,0.365 ± 0.0365
19,CTTGGATC,0.295 ± 0.0145
20,GATAGGGC,0.285 ± 0.0546
21,ATCCTTTC,0.212 ± 0.0474
22,GTCAGATA,0.273 ± 0.0192
23,CTGTATCA,0.418 ± 0.0231
24,AGGTATCG,0.4779 ± 0.00118
25,GGTGATGA,0.191 ± 0.0354

row,Sequence,binding signal [E-score]
1,GATATGGC,0.418 ± 0.0102
2,ACGATATG,0.417 ± 0.0227
3,AGGATAGC,0.229 ± 0.0872
4,ACACCTAT,0.26 ± 0.021
5,ATGGATAG,0.247 ± 0.00822
6,AATACCGT,0.318 ± 0.04
7,CCGTAATC,0.169 ± 0.00918
8,CGTCTCGC,0.167 ± 0.0173
9,GTATCAAC,0.475 ± 0.0103
10,TAGGGATA,0.41 ± 0.00754
11,AGGGGATG,0.201 ± 0.0454
12,GATCTGCC,0.334 ± 0.00569
13,GCATCATA,0.183 ± 0.0507
14,ATGAGATA,0.262 ± 0.0851
15,AGGATAAC,0.211 ± 0.00987
16,CTGATACC,0.4842 ± 0.00158
17,AACGGATC,0.376 ± 0.0111
18,AGGGTAAT,0.205 ± 0.0122
19,TATTGGCA,0.223 ± 0.0277
20,CAATAATA,0.223 ± 0.0513
21,ACGGATCC,0.386 ± 0.0442
22,ATCTCCTA,0.159 ± 0.082
